Test [1] is described as follows: Nuclear factor erythroid 2-related factor 2/antioxidant responsive element (Nrf2/ARE) small molecule agonists: qHTS cell viability counter screen in human keratinocytes (AID 1919968; active = well fitted curve in the direction sought with a large enough effect in the repeat runs; an effect the other way counts as inactive or inconclusive; note: nearly all actives have a fitted effect of over 55% in size; note: potency is the fitted concentration of half-maximal effect). Put shortly:
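Measured as CellTiter-Fluor fluorescence, this readout tracks cytotoxicity in the same wells as the ARE-luciferase screen. HaCaT reporter cells (1,500/well) received compounds after a 5 h pre-incubation and were exposed for 23 h.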
For orientation: qHTS replaces the single test concentration by a dilution series.

The nature of test [2]: Nuclear factor erythroid 2-related factor 2/antioxidant responsive element (Nrf2/ARE) small molecule agonists: luciferase reporter gene qHTS assay in human keratinocytes (AID 1919969; note: nearly all actives have a fitted effect of over 35% in size). (In a reporter assay the amount or activity of a reporter protein is the signal.)
Test [3] deals with Gonadotropin-releasing hormone receptor (Homo sapiens) (UniProt P30968). In words: Human gonadotropin-releasing hormone receptor (GnRHR) small molecule agonists, calcium flux assay in GnRHR-HEK293 cells (AID 1920063). Note: nearly all actives have a fitted effect of over 35% in size. In short, it runs like this: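 Fluorescence kinetics (480 nm excitation, 540 nm emission; 3 min, 1 s steps) report calcium mobilisation in human GnRHR-HEK293 cells in agonist mode. Dye incubation: 1 h, 37 C.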
Chain of Gonadotropin-releasing hormone receptor (Homo sapiens) (P30968 whole entry, looked up): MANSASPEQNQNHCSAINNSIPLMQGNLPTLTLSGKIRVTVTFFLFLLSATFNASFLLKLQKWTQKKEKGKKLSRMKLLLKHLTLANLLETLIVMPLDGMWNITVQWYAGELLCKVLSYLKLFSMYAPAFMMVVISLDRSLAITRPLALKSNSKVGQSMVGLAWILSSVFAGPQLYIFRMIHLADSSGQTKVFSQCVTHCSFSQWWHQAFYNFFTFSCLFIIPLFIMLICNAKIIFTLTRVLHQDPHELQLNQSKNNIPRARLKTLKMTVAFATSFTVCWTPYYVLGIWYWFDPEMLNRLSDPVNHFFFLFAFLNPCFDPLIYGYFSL

The target in test [4] is KiSS-1 receptor (Homo sapiens) (UniProt Q969F8). Put plainly: Human kisspeptin (KISS1R) small molecule agonists, calcium flux assay in KISS1R-HEK293 cells (AID 1920064; active = well fitted curve in the direction sought with a large enough effect in the repeat runs; an effect the other way counts as inactive or inconclusive). Put shortly:
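Measures KISS1R agonism through calcium-sensitive dye fluorescence in stably transfected HEK293 cells, read for 3 min after pin-tool compound delivery; 15-point titrations in triplicate.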
(Calcium flux is commonly read through the fluorescence of an indicator in the cells.)

Test [5] can be described thus: G protein-coupled receptor (GPCR) small molecule agonists, calcium flux assay: HEK293 wild type cell line counter screen (AID 1920065). Put shortly: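 Readout: fluorescence at 480 nm excitation/540 nm emission, sampled at 1 s intervals for 3 min. Cells had been cultured 18 h, then dye-loaded 1 h at 37 C before compound or ATP addition.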
The nature of test [6]: p53 small molecule agonists, cell-based qHTS assay with human liver microsomes: qHTS cell viability counter screen (AID 1963579). Note: nearly all actives have a fitted effect of over 45% in size. In short, it runs like this: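 Metabolically activated exposure: compounds, human liver microsomes and NADPH (0.5 mg/mL final apiece) were added to p53RE-bla cells seeded 5 h earlier, left 16 h at 37 C, and then assessed for viability by CellTiter-Glo luminescence.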

Test [7] in a line: p53 small molecule agonists, cell-based qHTS assay with rat liver microsomes: qHTS cell viability counter screen (AID 1963580). Note: nearly all actives have a fitted effect of over 45% in size. In short, it runs like this: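 Viability is assessed in parallel with the p53 reporter read: HCT-116 p53RE-bla cells receive compounds plus rat microsomes and NADPH (0.5 mg/mL final apiece), incubate 16 h at 37 C, and then CellTiter-Glo luminescence is recorded.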

Test [8] deals with 5-hydroxytryptamine receptor 2A (Homo sapiens) (UniProt P28223). Put plainly: 5-hydroxytryptamine receptor 2A (HTR2A) small molecule antagonists, cell-based qHTS assay (AID 1963586). Note: nearly all actives have a fitted effect of over 45% in size. Put shortly: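 Antagonist-mode intracellular calcium assay: DOI (4 nM) added after 5 min compound pre-incubation at room temperature to dye-loaded HTR2A-CHO cells. Fluorescence followed for 3 min, sampled every second.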
Chain of 5-hydroxytryptamine receptor 2A (Homo sapiens) (P28223 whole entry, looked up): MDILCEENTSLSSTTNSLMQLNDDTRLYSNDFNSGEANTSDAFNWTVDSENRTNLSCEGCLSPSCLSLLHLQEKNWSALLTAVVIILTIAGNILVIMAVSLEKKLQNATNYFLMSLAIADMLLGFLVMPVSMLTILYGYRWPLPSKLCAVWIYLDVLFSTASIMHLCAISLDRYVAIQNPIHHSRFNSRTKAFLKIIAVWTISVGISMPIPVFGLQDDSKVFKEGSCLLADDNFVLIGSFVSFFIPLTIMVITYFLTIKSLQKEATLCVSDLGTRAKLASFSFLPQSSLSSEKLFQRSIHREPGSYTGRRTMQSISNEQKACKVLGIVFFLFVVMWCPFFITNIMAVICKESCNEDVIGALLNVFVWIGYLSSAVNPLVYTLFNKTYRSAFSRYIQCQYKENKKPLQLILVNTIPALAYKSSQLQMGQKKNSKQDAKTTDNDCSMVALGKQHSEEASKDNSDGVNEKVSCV

For test [9], the target named is Muscarinic acetylcholine receptor M1 (Homo sapiens) (UniProt P11229). In words: Cholinergic receptor muscarinic 1 (CHRM1) small molecule antagonists, cell-based qHTS assay (AID 1963588). Note: nearly all actives have a fitted effect of over 40% in size. Put shortly: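 CHRM1-CHO calcium-flux assay, antagonist mode. Cells were seeded 18 h, dye-loaded 1 h at 37 C and given compound for 5 min at RT, then acetylcholine was added at 50nM. FDSS fluorescence was read 3 min; 15 concentrations, three runs.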
Chain of Muscarinic acetylcholine receptor M1 (Homo sapiens) (P11229 whole entry, looked up): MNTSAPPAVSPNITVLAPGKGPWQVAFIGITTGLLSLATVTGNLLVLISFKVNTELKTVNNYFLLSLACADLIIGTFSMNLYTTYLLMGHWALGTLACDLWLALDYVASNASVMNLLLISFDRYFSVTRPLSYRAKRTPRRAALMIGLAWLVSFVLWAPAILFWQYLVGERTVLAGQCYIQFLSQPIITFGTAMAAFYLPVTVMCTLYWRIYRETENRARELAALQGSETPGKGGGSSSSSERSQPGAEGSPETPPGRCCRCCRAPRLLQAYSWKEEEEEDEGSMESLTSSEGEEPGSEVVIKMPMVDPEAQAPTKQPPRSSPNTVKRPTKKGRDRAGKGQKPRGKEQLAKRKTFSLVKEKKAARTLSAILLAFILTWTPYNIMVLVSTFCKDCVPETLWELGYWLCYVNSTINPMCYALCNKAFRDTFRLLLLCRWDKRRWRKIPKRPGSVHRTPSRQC

Test [10] has the same target. Put plainly: Cholinergic receptor muscarinic 1 (CHRM1) small molecule agonists, cell-based qHTS assay (AID 1963589). Note: nearly all actives have a fitted effect of over 35% in size. In short, it runs like this: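 Each compound was tested at 15 concentrations across three independent runs on dye-loaded CHO cells stably expressing human CHRM1, reading intracellular calcium fluorescence kinetically at 1 sec intervals.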
A short description of test [11]: cAMP Responsive Elements (CRE) small molecule agonists, cell-based qHTS assay (AID 1963590). Put shortly:
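Cell line: CRE-bla HEK 293T; medium DMEM/10% dialyzed FBS/0.1 mM NEAA/1 mM pyruvate/25 mM HEPES; 3 h compound exposure; beta-lactamase FRET readout after 2 h substrate loading at RT.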

Test [12] concerns the target Beta-2 adrenergic receptor (Homo sapiens) (UniProt P07550). Put plainly: Adrenergic beta2 receptor (ADRB2) small molecule antagonists, cell-based qHTS assay (AID 1963592). Note: series mostly up to about 92 µM; nearly all actives have a fitted effect of over 50% in size. In short, it runs like this:
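Cells (CHO, stable ADRB2 overexpression) incubated 18-20hr at 37C; compounds added from DMSO; agonist mix (1nM isoproterenol, 100uM IBMX, 25uM Ro-20-1724) added; 0.5hr RT; d2-cAMP and anti-cAMP-cryptate added; 1hr RT; 665/615 nm read.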

The target of test [13] is D(2) dopamine receptor (Homo sapiens) (UniProt P14416). Put plainly: Dopamine D2 receptor (DRD2) small molecule antagonists, cell-based qHTS assay (AID 1963595; active = well fitted inhibition curve with a large enough effect in the signal ratio in the repeat runs, with a control signal flat; the % refers to the signal ratio). In short, it runs like this: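 Antagonist mode in DRD2-HEK293 cells: after compound addition with 0.1 mM Ro20-1724, cells received quinpirole (12 nM) and NKH477 (200 nM) for 30 min at room temperature; HTRF cAMP read after 1 h detection.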
Chain of D(2) dopamine receptor (Homo sapiens) (P14416 whole entry, looked up): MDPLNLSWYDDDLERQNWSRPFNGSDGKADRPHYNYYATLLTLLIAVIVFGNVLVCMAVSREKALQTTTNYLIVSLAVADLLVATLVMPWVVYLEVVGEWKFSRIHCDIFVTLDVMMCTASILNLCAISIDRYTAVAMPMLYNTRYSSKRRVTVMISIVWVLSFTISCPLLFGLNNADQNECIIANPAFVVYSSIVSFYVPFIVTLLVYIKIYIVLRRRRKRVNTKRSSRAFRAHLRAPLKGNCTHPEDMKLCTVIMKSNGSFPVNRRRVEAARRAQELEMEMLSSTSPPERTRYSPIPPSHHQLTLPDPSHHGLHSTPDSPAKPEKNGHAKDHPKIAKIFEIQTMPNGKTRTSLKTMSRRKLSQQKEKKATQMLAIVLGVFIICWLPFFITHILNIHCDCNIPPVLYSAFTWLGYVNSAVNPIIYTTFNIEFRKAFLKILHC

Test [14] is described as follows: p53 small molecule agonists, cell-based qHTS assay: qHTS cell viability counter screen (AID 1963581). Note: nearly all actives have a fitted effect of over 45% in size. In short, it runs like this:
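In the same plates used for the p53 bla reporter, HCT-116 cells given compounds for 16 h at 37 C received CellTiter-Glo; luminescence was recorded 30 min later at room temperature.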

Test [15] deals with 5-hydroxytryptamine receptor 2A (Homo sapiens) (UniProt P28223). In words: 5-hydroxytryptamine receptor 2A (HTR2A) small molecule agonists, cell-based qHTS assay (AID 1963587). Note: nearly all actives have a fitted effect of over 30% in size. Note: potency is the fitted concentration of half-maximal effect. Put shortly: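 CHO cells stably expressing human HTR2A, plated 18 h, loaded with calcium dye 1 h at 37 C. Agonist mode: compounds added and intracellular calcium fluorescence recorded kinetically for 2 min at 1 sec intervals.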

A short description of test [16]: cAMP Responsive Elements (CRE) small molecule antagonists, cell-based qHTS assay (AID 1963591; active = well fitted inhibition curve with a large enough effect in the signal ratio in the repeat runs, not every such curve was filed as active; the % refers to the signal ratio). In short, it runs like this:
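Inhibition of NKH477-driven (0.25 uM final) CRE-beta-lactamase signal in HEK293T cells, 3 h compound exposure at 37 °C, detected by FRET substrate fluorescence.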

In test [17] the target is D(2) dopamine receptor (Homo sapiens) (UniProt P14416). Put plainly: Dopamine D2 receptor (DRD2) small molecule agonists, cell-based qHTS assay (AID 1963594). Note: nearly all actives have a fitted effect of over 35% in size. Put shortly: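 HEK293 cells stably expressing human DRD2, pre-treated with PDE inhibitor Ro20-1724 (0.1 mM final) and compound 10 min at room temperature, then stimulated with NKH477 (200nM […]) for 30 min. cAMP read by HTRF (665/620 nm).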

For test [18], the target named is Beta-2 adrenergic receptor (Homo sapiens) (UniProt P07550). Put plainly: Adrenergic beta2 receptor (ADRB2) small molecule agonists, cell-based qHTS assay (AID 1963593).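 Note: CHO cells stably overexpressing human ADRB2.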 In short, it runs like this:
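CHO cells stably over-expressing ADRB2 were plated overnight at 37C, then dosed with compounds plus a stimulation mix containing 100uM IBMX and 25uM Ro-20-1724 for 0.5hr at room temperature. cAMP was measured by HTRF competition, 1hr.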

A number with no mark means an inactive call. Records with an inconclusive call do not appear. Calls of active or inactive are those of the source. Unless noted, calls come from the whole dose curve.

Chain of Beta-2 adrenergic receptor (Homo sapiens) (P07550 whole entry, looked up): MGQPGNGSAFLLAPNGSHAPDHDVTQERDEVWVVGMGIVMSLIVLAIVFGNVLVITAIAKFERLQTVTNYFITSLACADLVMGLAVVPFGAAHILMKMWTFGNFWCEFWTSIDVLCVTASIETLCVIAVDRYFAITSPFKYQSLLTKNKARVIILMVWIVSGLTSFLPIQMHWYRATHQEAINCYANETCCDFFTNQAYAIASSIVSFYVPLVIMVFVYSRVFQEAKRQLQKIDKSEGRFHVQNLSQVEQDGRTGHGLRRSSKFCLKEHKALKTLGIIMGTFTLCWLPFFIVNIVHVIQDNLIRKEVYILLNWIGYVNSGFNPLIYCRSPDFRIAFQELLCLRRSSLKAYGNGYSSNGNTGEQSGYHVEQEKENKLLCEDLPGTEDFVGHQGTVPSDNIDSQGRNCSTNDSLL
Chain of KiSS-1 receptor (Homo sapiens) (Q969F8 whole entry, looked up): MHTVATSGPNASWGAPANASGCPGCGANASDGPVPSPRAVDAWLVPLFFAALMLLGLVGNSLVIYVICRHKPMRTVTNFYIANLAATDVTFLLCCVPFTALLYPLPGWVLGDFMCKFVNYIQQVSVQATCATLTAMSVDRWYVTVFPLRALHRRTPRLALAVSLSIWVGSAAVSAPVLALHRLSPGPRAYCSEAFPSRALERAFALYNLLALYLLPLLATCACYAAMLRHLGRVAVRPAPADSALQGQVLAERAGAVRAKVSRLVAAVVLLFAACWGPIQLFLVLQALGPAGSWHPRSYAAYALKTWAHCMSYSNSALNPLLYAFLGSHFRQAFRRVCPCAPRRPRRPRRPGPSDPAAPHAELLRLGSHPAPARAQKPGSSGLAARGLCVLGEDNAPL

On to `CC(C)(O)c1ccc(C(C)(C)O)cc1`, for which the Potency result in test [1], in [2], in test [3], in [4], in test [5] and in [6] was “inactive” throughout. The Potency result in test [7], in test [8], in test [9], in test [10], in test [11] and in [12] was “inactive” in each case. Also, the Potency entry in [13] was “inactive”.

As for `O=C(O)c1ccc(O)c(O)c1`, the Potency result in test [1], in test [2], in test [3], in test [4], in test [5] and in test [6] was “inactive” in each case. For the same compound, the Potency entry in test [14], in [8], in test [15], in test [9], in test [10] and in test [11] was “inactive” throughout. In addition, the Potency entry in test [16], in test [17] and in [13] was “inactive” throughout.

For the compound `COc1cc(S(=O)(=O)Nc2ccccc2)c(OC)cc1N`, the Potency entry in test [1], in test [2], in [3], in [4], in [5] and in test [6] was “inactive” throughout. Further, the Potency entry in test [14], in test [8], in test [15], in test [9], in test [10] and in test [11] was “inactive” throughout. In addition, the Potency entry in [12], in test [17] and in test [13] was “inactive” in each case.

Consider `Fc1ccccc1`, for which the Potency result in test [1], in test [2], in test [3], in [4], in [5] and in test [6] was “inactive” each time. For the same compound, the Potency result in [7], in test [9], in test [11], in test [16], in test [12] and in test [18] was “inactive” throughout. The Potency result in [17] and in [13] was “inactive” in each case.

As for `N#Cc1ccccc1C#N`, the Potency entry in test [1], in test [2], in test [3], in [4], in [5] and in test [6] was “inactive” throughout. The Potency result in test [14], in test [8], in test [15], in test [10], in [11] and in [16] was “inactive” in each case. Moreover, the Potency result in [12], in [18], in test [17] and in [13] was “inactive” each time.

In the case of `COc1nc(C)nc(Cl)c1NC1=NCCN1`, the Potency entry in [1], in test [2], in test [3], in test [4], in test [5] and in test [6] was “inactive” throughout. The Potency entry in [7], in test [11], in test [16], in [12], in test [17] and in test [13] was “inactive” in each case.

As for `C=CCc1cc(S(=O)(=O)c2ccc(O)c(CC=C)c2)ccc1O`, the Potency in [1] was 61.1 µM (active). For the same compound, the Potency result in [2], in [3], in test [4], in test [5], in [6] and in test [7] was “inactive” in each case. Also, the Potency entry in test [8], in test [15], in [9], in test [11], in [12] and in test [17] was “inactive” in each case. In test [13], the Potency result was “inactive”.

`CCO[Si](CCCSSSSCCC[Si](OCC)(OCC)OCC)(OCC)OCC`: the Potency in test [1] was 61.2 µM (active); in test [15], 49 µM (active). In addition, the Potency entry in test [2], in test [3], in test [4], in [5], in test [6] and in test [14] was “inactive” each time. Besides, the Potency entry in test [8], in test [9], in test [10], in [12], in test [17] and in test [13] was “inactive” throughout.

For `CCOc1ccc(C(=O)OCCN(CC)CC)cc1`, the Potency result in [1], in [2], in test [3], in test [4], in test [5] and in test [6] was “inactive” each time. For the same compound, the Potency entry in [14], in test [8], in [15], in [9], in test [10] and in test [11] was “inactive” in each case. Besides, the Potency result in [16], in test [12], in test [18] and in test [13] was “inactive” each time.

Consider `NCCNC(=O)c1ccc(Cl)cn1`, for which the Potency entry in test [1], in [2], in [3], in [4], in [5] and in [6] was “inactive” each time. In addition, the Potency result in test [7], in test [8], in [9], in test [10], in test [12] and in test [18] was “inactive” in each case. Besides, the Potency entry in test [17] and in test [13] was “inactive” throughout.

In the case of `COc1ccc2c(c1)c1c3n2CCN(C)C3=NCC1`, the Potency result in test [1], in test [2], in [3], in test [4], in test [5] and in test [6] was “inactive” each time. In addition, the Potency entry in test [7], in test [8], in [15], in test [9], in test [11] and in [16] was “inactive” each time. Further, the Potency result in test [12], in test [17] and in test [13] was “inactive” throughout.
